Myeloid diff MLP – myeloid differentiation induction | calls only at 10 µM | hit rate 1% among 360,000 | ER-HoxA9 myeloid progenitors, lysozyme-GFP differentiation, flow cytometry;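 active = normalized GFP-positive differentiation at or above the plate's own cutoff, the solvent-only control mean plus 3 SD; inconclusive = no clear call, values can overlap the other calls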;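 note: cells exposed to compound for four days before flow analysis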
TPT1 inhibitor – blocks Candida albicans tRNA 2'-phosphotransferase; AID 1962; recombinant caTPT1, FP RNA substrate dephosphorylation; inhibition, % at 5 µM; hit rate 0.81% among 300,000;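 active = inhibition above the mean of all tested compounds plus 3 SD, set per screening campaign, cut at about 24% in these data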;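 note: plate controls were DMSO alone for no effect and ferristatin control at 100 nM for full effect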
HNF4A DNA FP – change in binding of human HNF4 alpha to DNA; HNF4a-FITC DNA binding, fluorescence polarization, 1 h; AID 1224865; activity change, % at 10 µM; P41235; hit rate 0.3% among 360,000; in the data active = activity change above about 30%, passing the limit was not always enough
Target sequence (P41235 whole entry, looked up): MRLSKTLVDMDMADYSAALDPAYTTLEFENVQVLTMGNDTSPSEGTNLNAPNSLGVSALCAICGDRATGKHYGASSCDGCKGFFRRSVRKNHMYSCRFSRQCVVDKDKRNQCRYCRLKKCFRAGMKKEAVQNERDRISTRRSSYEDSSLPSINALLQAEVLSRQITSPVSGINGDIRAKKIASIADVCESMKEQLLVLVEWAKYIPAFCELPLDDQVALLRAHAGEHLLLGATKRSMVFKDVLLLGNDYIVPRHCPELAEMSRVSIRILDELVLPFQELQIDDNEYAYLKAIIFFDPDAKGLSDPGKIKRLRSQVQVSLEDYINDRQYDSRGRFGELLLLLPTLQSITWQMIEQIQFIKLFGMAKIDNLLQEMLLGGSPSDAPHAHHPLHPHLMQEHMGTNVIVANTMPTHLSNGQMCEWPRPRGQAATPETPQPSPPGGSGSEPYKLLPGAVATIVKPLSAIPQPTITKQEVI
Rpn11 block – blocks the human proteasome subunit Rpn11; hit rate 0.59% among 360,000; human 26S proteasome, Ub4-pepOG fluorescence polarization; 20S core pre-blocked with epoxomicin; O00487; AID 588493; inhibition, % at 20 µM;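 active = inhibition at 20 µM, scaled to each plate's controls, above about 33%, limit read from the data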
Rpn11 confirm – confirmation of human proteasome Rpn11 inhibitors | shares compounds with Rpn11 block | purified human 26S proteasome, Ub4-pepOG fluorescence polarization; proteasome pretreated with epoxomicin | inhibition, % at 20 µM | hit rate 29% among 1,900 | AID 602318
MMP-2 inh – MMP-2 (human) inhibition counter-screen. inhibition, % at 20 µM. recombinant MMP-2, FRET peptide cleavage fluorescence. hit rate 4% among 1,900. AID 602330. shares compounds with Rpn11 block;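 note: human MMP-2 activated beforehand with APMA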
Thrombin inh – thrombin (bovine) inhibition counter-screen; shares compounds with Rpn11 block; hit rate 13% among 1,900; inhibition, % at 20 µM; AID 602333; bovine thrombin cleavage of Ub4-pepOG, fluorescence polarization;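 active = mean inhibition at least 40% at 20 µM, or signal 3 deviations below plate average, so some actives read negative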;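 note: plate controls were thrombin with DMSO for no effect and buffer wells lacking thrombin for full effect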
* marks the source's active call; other numbers are inactive results; i = inactive; u = inconclusive; x = no result given; + = active, no number. In the library only some 2.1% were active in any assay of this set; here they are far more common. Cut-off read from the data, not from the text of the source, unless noted: active = inhibition above about 40%; inactive = the rest.

SMILES	Myeloid diff MLP	TPT1 inhibitor	HNF4A DNA FP	Rpn11 block	Rpn11 confirm	MMP-2 inh	Thrombin inh
O=c1nc(Nc2ccc(Br)cc2)sc2ccc([N+](=O)[O-])cc12	i	-1	-5	44*	-5	-1	-9
CCOc1ccc2[nH]c3ncccc3c(=O)c2c1	i	-10	-13	-29	x	x	x
Oc1ccc(Nc2nc(-c3ccccc3)nc3ccccc23)cc1	i	-3	1	-2	x	x	x
Cn1c(O)c(/C=C2\C=Nc3ccccc32)sc1=Nc1ccc(C(=O)O)cc1	i	1	-5	0	x	x	x
O=C(Cn1c2ccccc2c(=O)c2ccccc21)N/N=C/c1cc([N+](=O)[O-])ccc1N1CCCCC1	i	3	13	59*	18	-10	17
CCOC(=O)C1CCCN(C2=NC(=O)/C(=C/c3ccc(O)c(OCC)c3)S2)C1 (stereo not given)	i	10	8	77*	37	-56	30
Cc1nn(-c2ccccc2)c(N2CCCC2)c1/C=C1\N=C(c2ccc(F)cc2)OC1=O	i	7	2	81*	-16	-12	-20
O=C(Cn1c(=O)n(Cc2ccc(F)cc2)c(=O)c2ccccc21)NCC1CCCO1 (stereo not given)	i	-2	2	4	x	x	x
COc1cc(/C=C2\SC(=O)N(CCNC(=O)c3sc4cc(F)ccc4c3Cl)C2=O)cc(OC)c1OC	i	-2	5	43*	-1	-31	-8
CCOC(=O)Cn1c(=NC(=O)c2cc(-c3cccs3)nc3ccccc23)sc2cc(S(N)(=O)=O)ccc21	i	19	25	94*	18	-24	5
O=C1N(Cc2cccc(Cl)c2)C[C@@H]2C[C@@H](c3cccc4cccnc34)N3CCC[C@@]123	i	8	3	65*	4	-30	6
CC(=O)N1CCN(C(=O)C(Cc2c[nH]c3ccccc23)NC(=O)c2ccccc2Cl)CC1 (stereo not given)	i	1	3	6	x	x	x
CC(C)Cc1nnc(NC(=O)Cc2cccs2)s1	i	18	23	52*	81*	31	39
CC(C)S(=O)(=O)C1=NSC2=NC(=O)/C(=C\c3ccc(-c4cccc(C(=O)O)c4)o3)C(=N)N21	i	x	24	69*	30	0	21
COc1ccc(N=Nc2[nH]c3ccc(C)cc3c2O)cc1	i	0	-1	3	x	x	x
Cc1nc2ccc(NC(=O)c3ccc(Br)o3)cc2s1	i	2	6	-4	x	x	x
Nc1cccn2c(-c3ccc(Cl)c(Cl)c3)cnc12	+	18	31	54*	32	-15	4
O=C(COc1ccc(F)cc1)NN1C(=O)CSC1=S	i	2	36	67*	-10	21	-13
Cc1ccccc1NC(=O)c1cc(C(=O)c2cc(Cl)ccc2O)cn(-c2ccccc2C)c1=O	i	12	7	47*	11	-79	-17
Nn1c(SCC(=O)Nc2cccc(F)c2)nnc1C1CCCCC1	i	2	3	-6	x	x	x
Cc1cccc(-c2sc(Nc3ccccc3)n[n+]2-c2ccc(F)cc2)c1	i	1	2	-16	x	x	x
CCC(c1nnnn1-c1ccc2c(c1)OCCO2)N1CCc2ccccc2C1 (stereo not given)	i	x	-2	x	x	x	x
O=C(NCC1CCCO1)c1ccccc1-c1nc(-c2ccccc2F)no1 (stereo not given)	i	0	0	-4	x	x	x
CCNc1nc(Cl)nc(NCc2ccccc2)n1	i	-1	-4	68*	-22	-30	-22
Cc1ccc(NC(=O)c2ccc(C(C)(C)C)cc2)cc1[N+](=O)[O-]	i	0	-2	-1	x	x	x
SMILES	Myeloid diff MLP	TPT1 inhibitor	HNF4A DNA FP	Rpn11 block	Rpn11 confirm	MMP-2 inh	Thrombin inh
COc1ccccc1NC(=O)Cc1nnc(SCC(=O)NC2CCCCC2)n1C	i	-2	1	-3	x	x	x
CC(=O)c1ccc(N2CCN(C(=O)Cc3cccs3)CC2)cc1	i	1	88*	62*	-10	50*	-7
Cn1c(C(=O)NCCN2CCCCCC2)cc2c(=O)n(C)c3ccccc3c21	i	-2	20	84*	4	-32	-7
COc1ccccc1CNC(=O)C(NC(=O)c1ccccc1)C(C)C (stereo not given)	i	2	-3	2	x	x	x
O=C(COC(=O)c1cc2ccccc2cc1O)NC(=O)NCc1ccco1	i	2	-5	44*	8	-14	3
COc1ccc(OC)c(NC(=O)CSc2nnc(-c3cnccn3)n2C)c1	i	-3	1	0	x	x	x
C=CCNC(=O)c1ccc(Cn2c(=S)[nH]c3cc4c(cc3c2=O)OCO4)cc1	i	7	16	148*	154*	41*	-18
O=C(N/N=C/c1cc([N+](=O)[O-])ccc1O)c1ccc(COc2ccc3c(c2)CCC3)o1	u	x	-2	18	x	x	x
CC(C)S(=O)(=O)C1=NSC2=NC(=O)/C(=C\c3ccc(-c4ccccc4)o3)C(=N)N21	i	12	25	51*	36	14	20
[N-]=[N+]=NC[C@H](Cc1ccccc1)N1CC[C@@H](NC(=O)OCc2ccccc2)CCC1=O	i	-1	-1	-1	x	x	x
CCCCCCCC(=O)Nc1ccc(C(=O)N/N=C/c2cccc([N+](=O)[O-])c2)cc1	i	-7	-7	38*	3	-34	-11
O=C(COC(=O)c1cc[n+]([O-])cc1)Nc1ccc(F)c([N+](=O)[O-])c1	i	-1	-2	-4	x	x	x
CCOC(=O)NC(=O)c1cn(Nc2ccccc2C(F)(F)F)c(=O)[nH]c1=O	i	2	-4	1	x	x	x
CC1CN(S(=O)(=O)c2cccc(C(=O)OC/C(O)=C(\C#N)c3nc4ccccc4[nH]3)c2)CC(C)O1 (stereo not given)	i	7	13	40*	7	-10	4
O=c1cc(CN2CCCCCCC2)c2ccccc2o1	i	x	23	46*	17	12	-5
Cc1ccc(NS(=O)(=O)c2ccc(-c3csc(C)n3)s2)c(C)c1	i	-2	0	-1	x	x	x
O=C(Nc1ccccc1)c1cnc2ccccc2n1	i	-3	-2	128*	-1	-19	-9
N#Cc1ccccc1OCC(=O)Nc1c(C(=O)C2CC2)oc2ccccc12	i	-4	17	128*	5	-19	-6
O=C(/C=C/c1ccc([N+](=O)[O-])cc1)c1ccccc(=O)c1O	x	x	-1	42*	-2	-2	-15
O=C(O)COc1ccccc1/C=C1\SC(=S)N(/N=C/c2ccccc2O)C1=O	i	2	5	3	x	x	x
Cc1cc(C)n(CC(=O)NNC(=O)c2ccc(NC(=O)CC#N)cc2)n1	i	x	0	3	x	x	x

Screens from PubChem.
